Common to all, as to experiment: NCI-60 one-dose screen, 48 h (100 = growth as untreated, 0 = no growth, -100 = all killed)
Common to all, as to conditions: 10 µM unless noted

Experiment [1] deals with NCI-H23 lung.
The test system of experiment [2] is NCI-H226 lung.
For experiment [3], the system named is NCI-H322M lung.
Experiment [4] relates to HOP-62 NSCLC.
The test system of experiment [5] is NCI-H460 lung.
Experiment [6] has as its system HOP-92 NSCLC.
The test system of experiment [7] is NCI-H522 lung.
In experiment [8] the test system is A549/ATCC NSCLC.
Experiment [9] relates to 786-0 renal.
For experiment [10], the system named is COLO 205 colon.
Experiment [11] has as its system DU-145 prostate.
Experiment [12] has as its system K-562 leukemia.
Experiment [13] concerns MALME-3M melanoma.
Experiment [14] has as its system MDA-MB-231 breast.
Experiment [15] has as its system RXF 393 renal.
In experiment [16] the test system is SF-268 CNS.
The subject of experiment [17] is SF-295 CNS.
In experiment [18] the test system is SF-539 CNS.
Experiment [19] deals with UACC-257 melanoma.
Experiment [20] relates to M14 melanoma.

This note sets out measurements from PubChem BioAssay (NCI).

The structures appear in SMILES notation. The panel holds about 83,000 compounds, 20% with a hit somewhere; the sample as a whole holds those more often.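 How to read the values: 0–100, growth inhibition (40 = 60% inhibited); 0, no net growth; -100 to 0, cell death (-40 = 40% of starting cells died; -100 = all dead).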 Values without a mark were called inactive. Activity calls are given as the source filed them. The calls were made as follows: active = growth percent below 10; inactive = the rest.

`N#Cc1c(-c2ccccc2)c(C#N)c2c(C#N)c(N)nn2c1N`: the growth in experiment [1] was 72.2%; in experiment [2] it was 74%; in experiment [3], 83.5%; in [4], 40.2%; in [5], 19.7%; in experiment [6], 27.1%. Also, the growth is 13.1% in experiment [7]; 38.7% in experiment [8]; 53.4% in experiment [9]; 29.4% in experiment [10]; 78.6% in experiment [11]; 6.77% (active) in experiment [12]. Moreover, the growth in experiment [13] was 39.6%; in [14], 33.6%; in experiment [15] it was 69.8%; in [16] it was 56.3%; in experiment [17] it was 33.4%; in experiment [18], 37.2%. The growth was 51.1% in experiment [19] and 32.9% in [20].

Regarding `CCOC(=O)C/C(=N\Nc1cc(=O)[nH]c2ccc(Cl)cc12)C(=O)OCC`, the growth in experiment [1] is 95.3%; in experiment [2], 98.2%; in experiment [3], 91.3%; in experiment [4], 101%; in experiment [5], 103%; in experiment [6], 87.5%. The growth in [7] was 105%; in [8], 100%; in [9], 106%; in [10], 121%; in experiment [11], 106%; in [12] it was 43.9%. Also, the growth in experiment [13] was 95.8%; in [14], 98.8%; in experiment [15] it was 110%; in experiment [16], 98.6%; in [17] it was 103%; in experiment [18], 98.8%. Moreover, the growth in experiment [19] is 105%; in [20], 95.5%.

As for `Cc1cc2oc(=O)cc(CP(=O)(O)O)c2cc1O`, the growth in [1] is 100%; in experiment [2], 102%; in [3] it was 91.2%; in [4] it was 97.3%; in experiment [5], 103%; in experiment [6] it was 100%. In addition, the growth in experiment [7] is 93.9%; in [8], 99.9%; in experiment [9] it was 105%; in [10] it was 104%; in experiment [11] it was 103%; in [12] it was 107%. Also, the growth in [13] was 85.8%; in experiment [14] it was 97.4%; in experiment [15], 103%; in experiment [16] it was 96.6%; in experiment [17], 100%; in experiment [18], 96.8%. Moreover, the growth is 94.5% in [19] and 103% in experiment [20].

For `O=C(NCc1ccc2c(c1)OCO2)NCC1CCCC(CNC(=O)NCc2ccc3c(c2)OCO3)C1` (stereo not given), the growth was 99.7% in experiment [1]; 100% in experiment [2]; 108% in [3]; 102% in experiment [4]; 101% in experiment [5]; 103% in experiment [6]. The growth was 89.4% in [7]; 96.9% in [8]; 97.6% in [9]; 119% in experiment [10]; 108% in experiment [11]; 95.3% in experiment [12]. Besides, the growth in experiment [13] is 108%; in experiment [14] it was 96.4%; in experiment [15], 106%; in [16] it was 97.7%; in [17], 101%; in experiment [18], 103%. For the same molecule, the growth is 104% in experiment [19] and 109% in experiment [20].

For `Nc1c(C(=O)Nc2ccccn2)sc2nc3c(cc12)C(O)CCC3` (stereo not given), the growth is 45.1% in experiment [1]; 57.7% in experiment [2]; 36.5% in [3]; 26.3% in [4]; 13.7% in experiment [5]; 50.9% in [6]. Also, the growth is 11.8% in experiment [7]; 36.4% in [8]; 32.9% in [9]; 23.6% in experiment [10]; 25% in experiment [11]; 20.6% in experiment [12]. Moreover, the growth in experiment [13] was 60.8%; in experiment [14] it was 67.1%; in experiment [15], 4.65% (active); in experiment [16] it was 44%; in [17] it was 4.92% (active); in experiment [18] it was 8.44% (active). The figures for the growth in [19] and in experiment [20] were 53.2% and 21.1%, respectively.

As for `O=C1OCC2=C1C(c1cccc(C(F)(F)F)c1)c1cc3c(cc1N2CCO)OCO3` (stereo not given), the growth was 29.5% in experiment [1]; 66% in [2]; 42.4% in [3]; 33% in experiment [4]; 13% in [5]; 51.4% in [6]. The growth was 16.1% in experiment [7]; 28.9% in experiment [8]; 28.5% in experiment [9]; -2.39% (active) in experiment [10]; 10.7% in experiment [11]; 9.02% (active) in experiment [12]. Besides, the growth in experiment [13] was 63.9%; in [14], 44%; in experiment [15] it was 1.92% (active); in [16] it was 47.6%; in [17], -2.78% (active); in [18], -3.02% (active). Also, the growth in [19] was 74.2%; in experiment [20] it was 2.33% (active).

Turning to `O=C1c2cc3c(cc2-c2c1c1ccc(Cl)cc1c(=O)n2C[C@H](O)CO)OCO3`, the growth in experiment [1] was -11.4% (active); in experiment [2], -77.7% (active); in [3], -14.3% (active); in experiment [4], -19.8% (active); in experiment [5], -12.1% (active); in [6], -11% (active). Further, the growth is -12.7% (active) in experiment [7]; -18.6% (active) in experiment [8]; -42.2% (active) in [9]; -28.1% (active) in [10]; 3.78% (active) in experiment [11]; 10.4% in [12]. Moreover, the growth in experiment [13] is -26.7% (active); in experiment [14], 19.5%; in experiment [15] it was -66.6% (active); in [16] it was 4.7% (active); in [17], -14.8% (active); in experiment [18], -33.1% (active). The growth in [19] was -36% (active); in experiment [20] it was -14.2% (active).
